Data on 40 compounds can be found in PubChem BioAssay (EPA / NIEHS).

The source made the active and inactive calls. Rule for the calls: active = hit-call score of the fitted dose curve at least 0.9, where 1 is the maximum; inactive = score below 0.9.

Read-out in this assay: growth arrest and DNA damage 45 (GADD45G), GADD45G (gene 10912)
Description: LTEA_HepaRG_GADD45G: Life Technologies and Expression Analysis (LTEA) Assay for growth arrest and DNA damage 45 (GADD45G) using HepaRG (AID 2283499). Conditions: mRNA level, 48 h; actives raise or lower the signal. The protocol:
LTEA_HepaRG is a cell based, multiplexed-readout assay that uses HepaRG, a human liver cell line, with measurements taken at 48 hours after chemical dosing on a 96-well plate.LTEA_HepaRG_GADD45G is one of 102 assay component(s) measured in the LTEA HepaRG cell culture assay. It is a marker of Cell proliferation, survival, death.Data from the assay component LTEA_HepaRG_GADD45G was analyzed into 1 endpoint. This assay endpoint, LTEA_HepaRG_GADD45G, was analyzed with bidirectional fitting relative to DMSO as the negative control and baseline of activity. Using a type of inducible reporter, measures of mRNA induction for gain or loss-of-signal activity can be used to understand regulation of transcription factor activity. To generalize the intended target to other relatable targets, this assay endpoint is annotated to the mutagenicity response intended target family, where the subfamily is Cell proliferation, survival, death.
A total of 1060 chemcials from the ToxCast library were tested in eight-point concentration-response experiments. Cell culture and cytotoxicity assays were conducted at Thermo Fisher Scientific's Custom Services facility (Madison, WI). A single lot of human HepaRG cells (Thermo Fisher Scientific, Frederick, MD) was used for the cell culture experiments. 96-well format collagen type I coated plates of human HepaRG cells were prepared using established methods. Briefly, cryopreserved HepaRG cells were thawed, plated at a density of approximately 100,000 cells/well in HepaRG Thaw, Plate, and General Purpose media (HPRG770, Thermo Fisher Scientific), and incubated for 48 hours. 0.5% DMSO was selected as vehicle control to balance the requisite need of DMSO in HepaRG cultures to maintain differentiation (for example, baseline metabolism, proportions of hepatocytes vs. cholangiocytes), while enabling further hepatic receptor pathway activation (for example, PXR and CAR) in response to chemical exposure. 48 hours after plating, the culture medium was replaced with HepaRG Serum-Free Incudtion Media. Cells were exposed to each test chemical in duplicate and maintained in CO2 incubators for another 48 hours. Chemical plates were thawed to room temperature and 200x concentrations of treatment groups were prepared. 8-point conentration-reponse curves were made with the highest exposure at 100 uM, followed by half-log dilutions, all in 0.5% DMSO. Each test plate contained variouse controls, induction positive controls (1mM phenobarbital), cytotoxicity positive controls ([…] aflatoxin B1), vehicle controls (0.5% DMSO), and total lysis controls (0.5% DMSO). Cell morphology images were taken using an Essen IncuCyte FLR automated microscope, with six 96-well plates imaged in about 24 minutes. Images were captured and exported and JPEG files. Spent culture media was transfered to black-well plates for the LDH assay, and remaining media was sorted at -80 C for later use. Cells were treated with RLT buffer and frozen until shipped for gene expression analysis. Total RNA was isolated from the cell suspension in 75 uL of Buffer RLT (Qiagen, Germantown, MD 20874) by Quintiles/Expression Analysis (Durham, NC) using a custom isolation procedure. Total RNA from each plate well was transferred to a preamplification plate. Fluidigm's 96.96 Dynamic ArrayTM (Fluidigm, Amsterdam, the Netherlands) technology was used for gene expression analyses by quantitative reverse transcription polymerase chain reaction (qRT-PCR, performed by Quintiles/Expression Analysis, Durham, NC)89. Standard TaqManTM Assays (Applied Biosystems/ThermoFisher Scientific, Foster City, CA) were used to assess the expression of 93 genes selected based on their selectivity and sensitivity to important hepatic receptors known to be modulated by environmental chemicals; importance in human hepatocyte functionality; and hepatotoxicity. […]
What is called AC50 is the concentration giving half of the maximal activity seen. Take `CO/N=C(/C1=NOCCO1)c1ccccc1Oc1ncnc(Oc2ccccc2Cl)c1F`: the AC50 is 18.4 µM (active).

In the case of `Clc1nc(Cl)nc(Nc2ccccc2Cl)n1`, the call was inactive. On the same count and under the same terms, in the case of `C=CCOC(=O)C(C)(C)OC(=O)c1cc(-n2c(=O)cc(C(F)(F)F)n(C)c2=O)ccc1Cl` it was “inactive”.

Consider `C=C(C)CN(CC)c1c([N+](=O)[O-])cc(C(F)(F)F)cc1[N+](=O)[O-]`, for which the call was inactive.

`CSC(=O)c1c(C(F)F)nc(C(F)(F)F)c(C(=O)SC)c1CC(C)C`: the AC50 is 65.3 µM (active). With `O=C(O)c1c(Cl)ccc2cc(Cl)cnc12`, the result was inactive. The same measure, in the same setting: the value for `COC(=O)N(C(=O)N1CO[C@@]2(C(=O)OC)Cc3cc(Cl)ccc3C2=N1)c1ccc(OC(F)(F)F)cc1` was “inactive”. On the same count and under the same terms, the value for `CNC(=O)Oc1cccc2ccccc12` was “inactive”; that for `Cc1nc(N(C)C)nc(OC(=O)N(C)C)c1C` was “inactive”; that for `COC(=O)NS(=O)(=O)c1ccc(N)cc1` was “inactive”. Regarding `CCOc1nc(F)cc2nc(S(=O)(=O)Nc3c(Cl)cccc3Cl)nn12`, the compound was classed as inactive.

Turning to `CS(=O)(=O)c1cc(C(F)(F)F)ccc1C(=O)c1cnoc1C1CC1`, the compound was classed as inactive.

Turning to `Nc1cnn(-c2ccccc2)c(=O)c1Cl`, the result was inactive. `CCNC(=O)NC(=O)C(C#N)=NOC`: the outcome was inactive. For the compound `CCN(CC)c1nc(C)cc(OP(=S)(OC)OC)n1`, the compound was called inactive. Still for that read-out and setting: the value for `CS(=O)(=O)c1ccc(C(=O)C2C(=O)CCCC2=O)c([N+](=O)[O-])c1` was “inactive”; that for `CCOP(=S)(OCC)Oc1nc(Cl)n(C(C)C)n1` was “inactive”. As for `CC1(C)CON(Cc2ccccc2Cl)C1=O`, the outcome was inactive. With `CCCC(=NOCC)C1=C(O)CC(CC(C)SCC)CC1=O` (stereo not given), the result was inactive. Take `Nc1c(Cl)c(F)nc(OCC(=O)O)c1Cl`: the result was inactive. Still for that read-out and setting: in the case of `CNC(=O)N(C)c1nnc(C(C)(C)C)s1` it was “inactive”. As to `N#Cc1c[nH]cc1-c1cccc2c1OC(F)(F)O2`, the call was inactive. On to `CN=C=S`, for which the compound was called inactive. For `O=C(Nc1ccccc1-c1ccc(Cl)cc1)c1cccnc1Cl`, the outcome was inactive. The same measure, in the same setting: the value for `Cc1cnc(C2=NC(C)(C(C)C)C(=O)N2)c(C(=O)O)c1` (stereo not given) was “inactive”. As to `CCCCC(C#N)(Cn1cncn1)c1ccc(Cl)cc1` (stereo not given), the concentration at half-maximal activity (AC50) was 11.7 µM (active). As for `O=c1n(Cl)c(=O)n(Cl)c(=O)n1Cl`, the outcome was inactive. As to `N#CN=C1SCCN1Cc1ccc(Cl)nc1`, the compound was classed as inactive. For `CC1(C)C(C(=O)OC(C#N)c2cccc(Oc3ccccc3)c2)C1(C)C` (stereo not given), the compound was classed as inactive. Regarding `CCOc1nc(C(Cl)(Cl)Cl)ns1`, the compound was called inactive. For `CC(C)NC(=O)N1CC(=O)N(c2cc(Cl)cc(Cl)c2)C1=O`, the AC50 is 50 µM (active). As to `CCCCOCN(C(=O)CCl)c1c(CC)cccc1CC`, the compound was classed as inactive.

For the compound `COCC(C)N(C(=O)CCl)c1c(C)csc1C` (stereo not given), the outcome was inactive. With `CCNP(=S)(OC)O/C(C)=C/C(=O)OC(C)C` (stereo not given), the result was inactive. For the compound `Cc1cc(C)nc(Nc2ccccc2)n1`, the compound was called inactive. With `COc1cc(OC)nc(NC(=O)NS(=O)(=O)c2ncccc2OCC(F)(F)F)n1`, the AC50 is 0.19 µM (active). As for `Cc1ccc(N=CN(C)C=Nc2ccc(C)cc2C)c(C)c1`, the compound was classed as inactive. For the compound `COP(=O)(OC)O/C(C)=C/C(=O)N(C)C`, the compound was called inactive. With `CC(C)=CC1C(C(=O)OCc2coc(Cc3ccccc3)c2)C1(C)C` (stereo not given), the compound was called inactive. For the compound `COC(=O)c1c(C(F)F)nc(C(F)(F)F)c(C2=NCCS2)c1CC(C)C`, the compound was classed as inactive.
